Reference: PMC4336329 (PLoS ONE, 2015)
Among all 310,000 compounds or so, about 14,000 (4.5%) showed an effect of 50% or more. Effects have a minus sign here. The full list was thinned out, with strong results kept by preference.

Molecular target: human ether-à-go-go-related gene (hERG) potassium channel (human, UniProt Q12809)
Assay: primary screen, population patch clamp on CHO cells stably expressing hERG; higher = less effect of the substance
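Note: peak tail current of the secondary pulse compared with the same well before compound.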

Chain of human ether-à-go-go-related gene (hERG) potassium channel (Q12809 whole entry, looked up): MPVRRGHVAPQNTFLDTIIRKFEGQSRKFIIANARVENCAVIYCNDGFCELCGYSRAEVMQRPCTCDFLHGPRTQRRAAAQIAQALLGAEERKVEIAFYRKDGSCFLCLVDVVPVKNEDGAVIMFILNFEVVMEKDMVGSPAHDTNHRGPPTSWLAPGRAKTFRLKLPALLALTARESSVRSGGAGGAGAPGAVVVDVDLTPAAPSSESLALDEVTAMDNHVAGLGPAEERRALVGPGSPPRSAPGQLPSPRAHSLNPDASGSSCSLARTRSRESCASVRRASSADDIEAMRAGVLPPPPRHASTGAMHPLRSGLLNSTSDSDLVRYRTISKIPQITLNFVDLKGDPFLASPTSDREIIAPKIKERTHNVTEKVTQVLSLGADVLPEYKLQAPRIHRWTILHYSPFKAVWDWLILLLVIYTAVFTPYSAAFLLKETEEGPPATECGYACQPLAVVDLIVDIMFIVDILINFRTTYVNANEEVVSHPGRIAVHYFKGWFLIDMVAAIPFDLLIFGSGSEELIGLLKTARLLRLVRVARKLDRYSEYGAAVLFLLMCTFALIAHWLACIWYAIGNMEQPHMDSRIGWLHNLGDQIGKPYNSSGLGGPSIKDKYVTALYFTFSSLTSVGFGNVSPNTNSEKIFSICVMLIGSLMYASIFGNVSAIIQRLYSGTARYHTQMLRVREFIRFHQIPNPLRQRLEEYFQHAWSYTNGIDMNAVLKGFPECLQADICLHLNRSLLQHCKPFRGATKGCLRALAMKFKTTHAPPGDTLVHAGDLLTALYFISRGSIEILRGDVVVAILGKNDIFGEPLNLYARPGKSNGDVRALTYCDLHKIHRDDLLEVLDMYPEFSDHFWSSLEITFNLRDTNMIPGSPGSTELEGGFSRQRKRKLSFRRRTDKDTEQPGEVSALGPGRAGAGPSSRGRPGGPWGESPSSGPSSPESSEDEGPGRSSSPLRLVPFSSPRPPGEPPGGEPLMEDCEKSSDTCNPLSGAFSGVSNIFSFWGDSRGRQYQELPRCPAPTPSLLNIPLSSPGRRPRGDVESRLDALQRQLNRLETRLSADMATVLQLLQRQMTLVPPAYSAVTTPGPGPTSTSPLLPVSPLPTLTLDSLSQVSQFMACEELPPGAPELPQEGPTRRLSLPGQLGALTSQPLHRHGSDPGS

Row | SMILES | hERG current change (%, negative = inhibition) at 10uM [%]
1 | Cc1ccc(CN2CC(C(=O)Nc3cccc(S(=O)(=O)N4CCCCC4)c3)CC2=O)cc1 (stereo not shown) | 6.85
2 | Br.C=CCn1c(=N)n(CC(=O)c2cccc([N+](=O)[O-])c2)c2ccccc21 | -56.7
3 | Cn1c(SCc2ccc(C#N)cc2)nnc1-c1ccncc1 | -19.7
4 | Cc1onc(-c2ccccc2Cl)c1C(=O)Nc1ccc(OCC(=O)N2CCOCC2)cc1 | -3.95
5 | Cc1cccc(NS(=O)(=O)c2nnc(NC(=O)c3cccc(C)c3)s2)c1 | 2.44
6 | C=CCNC(=O)c1nn2cccnc2c1Cl | 12.7
7 | CCOC(=O)C1=C(CN2CCN(C(=O)c3ccco3)CC2)NC(=O)NC1c1ccccc1 (stereo not shown) | -43.7
8 | Cc1ccc(NC(=O)CSc2nc(=O)cc(N)n2-c2ccccc2)cc1 | 20.3
9 | O=C(/C=C/c1ccc(Cl)cc1)N1CCN(c2ccccc2[N+](=O)[O-])CC1 | -75.4
10 | O=C(CCN1C(=O)C2C3C=CC(C3)C2C1=O)N1CCN(c2ccccc2Cl)CC1 (stereo not shown) | -57.2
11 | O=C(CSCC(=O)N1CCOCC1)Nc1nc(-c2ccccc2)cs1 | -14.8
12 | Cc1nc(-c2cccc(S(=O)(=O)N3CCCC(C)C3)c2)cs1 (stereo not shown) | -9.76
13 | CCOC(=O)CN1N=C(c2ccc(C)cc2)CCC1=O | -47.2
14 | COC(=O)C(=NNc1c(C)n(C)n(-c2ccccc2)c1=O)C(=O)OC | 9.93
15 | CCC(C)(C)C1CCC(=NNC(=S)Nc2ccccc2)CC1 (stereo not shown) | 11.4
16 | CN1CCN(C(=O)/C(=C/c2cccc([N+](=O)[O-])c2)NC(=O)c2ccccc2)CC1 | -72.6
17 | Cc1ccc(-c2nc3ccccc3o2)cc1NC(=O)Cc1cccs1 | 18.7
18 | O=C(NC1CCCCC1)C(c1ccc(F)cc1)N(C(=O)c1csnn1)C1CC1 (stereo not shown) | 13.2
19 | Cc1ccc(CNC(=O)C2CC3Cn4c(nc5cc(C)c(C)cc54)C3N2C)o1 (stereo not shown) | -36.9
20 | NC(=O)CSc1nc2c(sc3ccccc32)c(=O)n1CCCC(=O)NCC1CCCO1 (stereo not shown) | -16.8
21 | O=C(Nc1c(C(=O)N2CCC(N3CCCCC3)CC2)oc2ccccc12)c1ccc(F)cc1 | -65.8
22 | Cc1c(NC(=O)/C(C#N)=C/c2c(Oc3ccccc3)nc3ccccn3c2=O)c(=O)n(-c2ccccc2)n1C | 5.93

Row | SMILES | hERG current change (%, negative = inhibition) at 10uM [%]
23 | Cc1ccc(Cl)cc1N1CCN(Cc2nnnn2C2CCCCC2)CC1 | 7.78
24 | CCC(Sc1nc(N)c(NC(=O)c2ccc(Br)o2)c(=O)[nH]1)C(=O)O (stereo not shown) | 15.4
25 | COc1ccc(-c2cc(C3CCN(Cc4ccc([N+](=O)[O-])cc4)CC3)[nH]n2)cc1 | -73
26 | CCN1CCCC1CN(Cc1cc2cc(C)cc(C)c2[nH]c1=O)C(=O)Nc1ccccc1OC (stereo not shown) | -61.4
27 | Cn1ncnc2c(=O)n(C)c(=O)nc1-2 | -2.67
28 | CN(C)c1ccc(/C=C(\C#N)c2ccccn2)cc1 | -6.97
29 | Cc1ccc(N2C(=O)C(NC(=O)c3c(F)cccc3F)(C(F)(F)F)C3=C2CC(C)(C)CC3=O)cc1 (stereo not shown) | 9.34
30 | CCOc1ccc(CCNC(=O)COC(=O)c2ccc(C)c([N+](=O)[O-])c2)cc1OCC | -7.57
31 | c1ccc2c(CNc3ccc(CNc4ncn[nH]4)cc3)cccc2c1 | 1.99
32 | CCN(CC(=O)NCc1ccc(F)cc1)C(=O)c1ccc(Cl)cc1 | -23.7
33 | CCCCC(=O)N1CCN(c2nc3ccc(F)cc3s2)CC1 | -65.3
34 | CCOC(=O)c1nn(-c2ccc(C)cc2)c(C)c1C(C)=O | 4.57
35 | COc1ccc(S(=O)(=O)N2CCC(c3nc4ccccc4[nH]3)CC2)cc1 | 10.3
36 | Cc1cc(C)cc(C(=O)N2CCC(CCC(=O)NC3CC3)CC2)c1 | -2.09
37 | COCCn1c(SCC(=O)N2CCCc3ccccc32)nc2cccnc21 | -16.5
38 | COC(=O)CCCC1=CC2=C(c3ccccc3)C(=O)C(C)(OC(=O)C3CCCC3)C(=O)C2=CN1Cc1ccco1 (stereo not shown) | -56.8
39 | Cc1c(OC(C)C(=O)NCCCN2CCOCC2)ccc2c1oc(=O)c1ccccc12 (stereo not shown) | 6.19
40 | O=C(Nc1ccc(F)c(F)c1)c1cccnc1 | 0.898
41 | O=C(Nc1c2c(nc3ccccc13)CCCC2)c1ccccc1Cl | 17.2
42 | Cc1ccc(S(=O)(=O)NNC(=O)c2ccc3ccccc3n2)cc1 | 3.47
43 | CS(=O)(=O)N1CCN(c2ccccc2NC(=O)Cc2ccc(Cl)cc2)CC1 | -38.4
